In PMC3218832:

Assays:
Assay in all cases: protein binding microarray; high values mean tight binding
Conditions in all cases: dsDNA, one strand shown
RELARELA (p65 homodimer) = RELARELA (p65 homodimer) (Homo sapiens, UniProt Q04206 1-307)
p50p50 homodimer = p50p50 homodimer (Homo sapiens, UniProt P19838 7-356)
p52p52 homodimer = target: T1, p52p52 homodimer (Homo sapiens, UniProt Q00653 4-332)
T1 sequence: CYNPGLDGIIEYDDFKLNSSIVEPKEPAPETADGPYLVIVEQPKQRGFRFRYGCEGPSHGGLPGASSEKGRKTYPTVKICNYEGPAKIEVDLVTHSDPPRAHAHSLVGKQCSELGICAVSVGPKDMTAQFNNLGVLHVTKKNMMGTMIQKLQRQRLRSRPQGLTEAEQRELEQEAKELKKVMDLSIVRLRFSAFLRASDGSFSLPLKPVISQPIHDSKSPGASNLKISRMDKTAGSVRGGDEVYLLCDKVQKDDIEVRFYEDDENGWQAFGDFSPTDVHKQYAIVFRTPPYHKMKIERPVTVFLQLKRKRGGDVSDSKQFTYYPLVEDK

[1] = target: RELA (p65) subunit of heterodimer;p50 subunit (Homo sapiens;Homo sapiens, UniProt Q04206;P19838 1-307;7-356)
[2] = target: RELA (p65) subunit of heterodimer;p52 subunit (Homo sapiens;Homo sapiens, UniProt Q04206;Q00653 1-307;4-332)
RELB subunit;p50 subunit = RELB subunit;p50 subunit (Homo sapiens;Homo sapiens, UniProt Q01201;P19838 120-401;7-356)
RELB subunit;p52 subunit = target: T2, RELB subunit;p52 subunit (Homo sapiens;Homo sapiens, UniProt Q01201;Q00653 120-401;4-332)
T2 sequence 1: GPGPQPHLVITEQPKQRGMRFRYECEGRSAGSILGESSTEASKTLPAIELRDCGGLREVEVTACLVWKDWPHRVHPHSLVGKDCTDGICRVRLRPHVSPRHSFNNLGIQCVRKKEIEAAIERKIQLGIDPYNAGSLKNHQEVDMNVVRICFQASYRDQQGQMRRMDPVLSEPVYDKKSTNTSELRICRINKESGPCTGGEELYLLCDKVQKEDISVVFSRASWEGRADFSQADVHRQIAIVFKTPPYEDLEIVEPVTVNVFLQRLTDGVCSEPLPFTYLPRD
T2 sequence 2: T1 sequence

[3] = target: C-Rel subunit;p50 subunit (Homo sapiens;Homo sapiens, UniProt Q04864;P19838 1-285;7-356)
[4] = target: T3, C-Rel subunit;p52 subunit (Homo sapiens;Homo sapiens, UniProt Q04864;Q00653 1-285;4-332)
T3 sequence 1: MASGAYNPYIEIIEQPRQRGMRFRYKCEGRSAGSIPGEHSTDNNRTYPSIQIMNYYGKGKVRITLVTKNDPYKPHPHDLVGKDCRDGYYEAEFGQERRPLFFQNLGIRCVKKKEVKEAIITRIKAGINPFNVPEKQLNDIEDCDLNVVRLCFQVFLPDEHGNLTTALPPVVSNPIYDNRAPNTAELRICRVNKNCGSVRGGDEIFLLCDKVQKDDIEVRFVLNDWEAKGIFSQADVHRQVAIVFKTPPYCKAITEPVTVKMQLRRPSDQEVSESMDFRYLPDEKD
T3 sequence 2: T1 sequence

Chain of p50p50 homodimer (P19838 7-356): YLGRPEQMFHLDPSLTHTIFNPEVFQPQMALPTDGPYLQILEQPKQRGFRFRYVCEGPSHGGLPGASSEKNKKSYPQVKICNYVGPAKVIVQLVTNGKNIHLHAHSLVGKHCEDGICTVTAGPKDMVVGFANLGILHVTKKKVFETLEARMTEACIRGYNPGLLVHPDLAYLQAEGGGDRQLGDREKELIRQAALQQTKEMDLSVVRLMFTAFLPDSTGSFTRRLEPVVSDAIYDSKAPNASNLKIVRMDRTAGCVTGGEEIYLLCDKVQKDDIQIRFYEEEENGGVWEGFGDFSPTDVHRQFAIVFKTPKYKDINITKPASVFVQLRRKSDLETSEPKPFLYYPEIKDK
Chain of RELA (p65) subunit of heterodimer;p50 subunit (Q04206 1-307, chain 1 of 2): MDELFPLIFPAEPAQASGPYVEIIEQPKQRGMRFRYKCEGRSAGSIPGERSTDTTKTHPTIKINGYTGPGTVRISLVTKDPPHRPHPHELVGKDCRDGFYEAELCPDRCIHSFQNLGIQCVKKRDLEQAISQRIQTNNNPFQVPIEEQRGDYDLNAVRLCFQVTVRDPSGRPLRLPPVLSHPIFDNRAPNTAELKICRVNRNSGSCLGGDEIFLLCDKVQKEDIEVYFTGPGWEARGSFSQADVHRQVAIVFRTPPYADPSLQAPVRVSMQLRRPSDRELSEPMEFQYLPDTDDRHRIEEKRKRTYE
Chain of RELA (p65) subunit of heterodimer;p50 subunit (P19838 7-356, chain 2 of 2): as the sequence (P19838 7-356) above
Chain of RELARELA (p65 homodimer) (Q04206 1-307): as the sequence (Q04206 1-307, chain 1 of 2) above

Sequence	binding signal (RELARELA (p65 homodimer)) [z-score]	binding signal (p50p50 homodimer) [z-score]	binding signal (p52p52 homodimer) [z-score]	binding signal [1] [z-score]	binding signal [2] [z-score]	binding signal (RELB subunit;p50 subunit) [z-score]	binding signal (RELB subunit;p52 subunit) [z-score]	binding signal [3] [z-score]	binding signal [4] [z-score]
AGGATAATCCC	1.11	-0.039	0.47	0.562	0.416	-0.113	0.0769	0.307	0.396
GGAGAAGTCCT	0.391	-0.831	-0.506	-0.525	-0.585	-0.798	-0.864	-0.433	-0.307
CAAAGAACCCT	-0.87	-0.409	-0.354	-0.631	-0.614	-0.682	-0.58	-0.78	-0.544
AAGAAAGCCCT	-0.308	-0.8	-0.426	-0.68	-0.581	-0.838	-0.728	-0.563	-0.671
GAGATTGCCCC	0.817	0.318	0.0909	0.951	0.468	0.435	0.366	1.1	0.621
AGGAAACTCCT	2.04	-0.999	-0.404	-0.105	-0.54	-0.699	-0.839	-0.168	-0.211
AGAGAACTCCT	-0.542	-1.29	-0.694	-0.888	-1.06	-1.05	-0.943	-1.01	-0.762
GAATACTCCCC	0.403	0.933	0.502	0.707	0.752	0.8	0.628	0.806	0.479
GAGTTGCCCCC	0.487	1.04	0.557	1.06	0.811	0.918	0.947	1.16	0.676
AAAAAGCTCCT	-0.678	-1.47	-0.675	-1.01	-1.04	-1.17	-1.06	-1.49	-1.07
GAGGTTGCCCT	-0.221	-1.5	-0.704	-0.605	-0.676	-0.817	-0.624	-0.77	-0.503
CAGGACACCCT	-0.817	-1.69	-0.717	-0.865	-0.828	-0.795	-0.656	-1.21	-0.705
AGAAAACTCCC	1.36	1.03	0.9	1.14	0.979	1.35	0.74	0.654	0.947
CAAAATATCCC	0.764	0.4	0.253	0.376	0.346	0.128	0.342	0.0335	0.411
GAAAAATTCCT	1.78	-0.0646	-0.212	0.245	0.117	-0.659	-0.236	0.538	0.319
AGATAGTTCCC	0.521	-0.317	-0.177	-0.261	-0.107	-0.129	-0.286	-0.0396	-0.0868
GAGTACACCCT	-0.136	-0.892	-0.573	-0.83	-0.569	-0.614	-0.527	-0.745	-0.376
GAGGAATCCCT	0.176	0.599	0.671	0.612	0.532	0.403	0.517	0.573	0.416
AAAGGGTTCCT	-0.817	-1.23	-0.468	-0.866	-0.749	-1.03	-0.714	-0.957	-0.558
CAGGTCATCCT	-0.599	-1.84	-0.537	-1.21	-1.08	-1.24	-0.916	-1.52	-1.02
CGGGTCGTCCT	-0.683	-1.36	-0.504	-0.972	-0.834	-0.864	-0.859	-1.15	-0.64
GAAGGCATCCT	-0.848	-1.34	-0.851	-1.13	-1.21	-1.29	-1.12	-1.72	-1.14
GGAGAGCTCCT	-0.469	-1.71	-0.711	-1.01	-1.01	-1.17	-1.06	-1.65	-1.07
GAAAAGGCCCC	-0.413	0.523	0.108	0.289	0.416	0.151	0.246	-0.101	0.313
CAAATCTCCCT	0.0987	1.24	0.832	1.06	1.05	1.35	1.4	0.664	1.06
AGGATACCCCC	0.417	1.14	0.992	1.34	1.29	1.01	1.54	0.882	1.24
GGATGTCCCCC	0.799	1.11	1.17	1.69	1.37	1.27	1.47	1.1	1.45
GGAGTAATCCC	0.396	-0.279	0.000216	-0.0898	-0.103	-0.277	-0.368	0.0858	0.0188
CGATGCTCCCC	0.0266	-0.0437	-0.125	-0.0461	-0.196	0.111	0.0431	0.0174	-0.273
AGAGACCTCCC	-0.639	-0.985	-0.531	-0.592	-0.789	-0.533	-0.671	-0.845	-0.997
